The text below walks through data of PubChem BioAssay.

Assay [1] is described as follows: anti-His antibody binders, primary screen, artefact control for SMM control protein annotation, biochemical, small-molecule microarray, 635 nm fluorescence (AID 1128).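 Further: score merges feature fluorescence with signal-to-noise for each printed compound spot.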 The note with it: anti-His Alexa647 antibody binding, higher = more signal.
The test system of assay [2] is Human papillomavirus type 1a E7 protein (residues 1-88). Put plainly: HPV1a E7 small-molecule binders, primary screen, biochemical, small-molecule microarray, residues 1-88, 635 nm (AID 1129). The note with it: small-molecule microarray binding, fluorescence 635 nm; higher = more signal.
Assay [3] concerns the target Focal adhesion kinase 1 (Homo sapiens) (UniProt Q05397). Put plainly: small-molecule microarray binders of FAK, primary screen, biochemical, 635/667 nm fluorescence, BSA, DTT (AID 1130).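 Further: composite of spot emission at 667 nm and signal to noise over triplicate slides.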 The conditions noted are these: PTK2 binding, 635 nm fluorescence, higher = more signal.
The test system of assay [4] is Fibrinogen (Alexa647-labelled). Nature of the assay: fibrinogen binders on compound microarrays, profiling panel, artefact control for SMM control-protein annotation, biochemical, small-molecule microarray, 635/667 nm fluorescence (AID 1131).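 Further: z-score merges 667 nm fluorescence with per-spot signal-to-noise over triplicate slides.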 The conditions noted are these: fibrinogen-A647 binding fluorescence, higher = more signal.
Assay [5] addresses Follistatin (Homo sapiens) (UniProt P19883). Nature of the assay: follistatin binders on small-molecule microarrays, primary screen, biochemical, small-molecule microarray, 635/667 nm fluorescence (AID 1132). The note with it: FST binding, 635 nm fluorescence, higher = more signal.
For assay [6], the target named is Fibroblast growth factor 2 (Homo sapiens) (UniProt P09038). Put plainly: FGF2 binders on small-molecule microarrays, primary screen, biochemical, small-molecule microarray, 635/667 nm fluorescence (AID 1133). The note with it: small-molecule microarray binding, FGF2, fluorescence 635/667; higher = more signal.
Sequence of Fibroblast growth factor 2 (Homo sapiens) (P09038 whole entry, looked up): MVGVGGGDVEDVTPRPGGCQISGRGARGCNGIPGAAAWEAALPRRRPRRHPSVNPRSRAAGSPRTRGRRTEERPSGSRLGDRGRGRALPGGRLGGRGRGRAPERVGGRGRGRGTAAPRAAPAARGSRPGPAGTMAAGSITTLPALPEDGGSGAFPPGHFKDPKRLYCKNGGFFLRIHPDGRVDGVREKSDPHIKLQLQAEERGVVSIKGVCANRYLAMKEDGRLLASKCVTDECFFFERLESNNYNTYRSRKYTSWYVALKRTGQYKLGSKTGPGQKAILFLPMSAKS
Assay [7] can be described thus: mitochondrial membrane potential change in A549 cells, profiling panel, cell-based, JC-1 fluorescence, basal, 24 h, 100 nL (AID 1138).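 Further: A549 lung adenocarcinoma cells under basal conditions with no added stimulus; test concentration not given here.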 The conditions noted are these: higher = more signal.
Assay [8] concerns Lefty1. Put plainly: Lefty1 binders on small-molecule microarrays, primary screen, biochemical, small-molecule microarray, 635/667 nm fluorescence (AID 1139). The conditions noted are these: small-molecule microarray binding, fluorescence 635/667; higher = more signal.
The subject of assay [9] is wheat germ agglutinin (Triticum aestivum), Alexa647-labelled. Put plainly: wheat germ agglutinin binders on compound microarrays, profiling panel, artefact control for SMM control-protein annotation, biochemical, small-molecule microarray, 635/667 nm fluorescence (AID 1140).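 Further: score merges 667 nm feature emission with signal to noise over triplicate slides.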 The conditions noted are these: WGA-A647 binding, 635 nm fluorescence, higher = more signal.
The target in assay [10] is Luciferin 4-monooxygenase (Photinus pyralis) (UniProt P08659). Nature of the assay: firefly luciferase enzyme inhibitors, primary screen, biochemical, luminescence, purified enzyme, 2006 set (AID 1141).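 Further: cell-free assay with purified firefly luciferase at 100 ng per well in PBS; test concentration not given here.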 The conditions noted are these: SteadyGlo luminescence, 30 min, higher = more signal, called active from +8 up or from −8 down.
Sequence of Luciferin 4-monooxygenase (Photinus pyralis) (P08659 whole entry, looked up): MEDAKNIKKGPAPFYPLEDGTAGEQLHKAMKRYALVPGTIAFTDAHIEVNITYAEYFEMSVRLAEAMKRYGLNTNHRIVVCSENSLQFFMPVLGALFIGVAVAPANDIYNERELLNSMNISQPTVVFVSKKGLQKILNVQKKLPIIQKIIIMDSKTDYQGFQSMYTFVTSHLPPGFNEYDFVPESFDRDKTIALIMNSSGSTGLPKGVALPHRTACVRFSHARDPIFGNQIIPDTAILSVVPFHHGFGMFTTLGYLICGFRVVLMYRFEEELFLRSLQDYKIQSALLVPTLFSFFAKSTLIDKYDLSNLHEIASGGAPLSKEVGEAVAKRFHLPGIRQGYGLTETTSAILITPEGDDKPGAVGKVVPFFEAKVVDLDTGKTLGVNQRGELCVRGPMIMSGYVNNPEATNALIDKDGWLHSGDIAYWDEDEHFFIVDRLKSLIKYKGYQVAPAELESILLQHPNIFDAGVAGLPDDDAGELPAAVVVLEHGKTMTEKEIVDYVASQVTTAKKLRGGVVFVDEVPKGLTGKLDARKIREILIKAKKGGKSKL
Assay [11] has as its system Wnt5a (protein binding on small-molecule microarray). Nature of the assay: Wnt5a binders on small-molecule microarray, primary screen, biophysical, 635/667 nm fluorescence (AID 1142).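 Further: fluorescence read at 667 nm with signal to noise per printed feature.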 The note with it: 635 nm fluorescence, higher = more signal.
Assay [12] in a line: cell viability in Huh7 cells, primary screen, cytotoxicity control for HCV replication inhibitor project, CellTiter-Glo luminescence, basal, 48 h (AID 1143).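 Further: Huh7 hepatoma cells carrying a hepatitis C replication reporter with no stimulus; test concentration not given here.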 The note with it: Huh7 HCV replicon, higher = more signal, called active from +8 up or from −8 down.
Assay [13] in a line: P. aeruginosa biofilm formation inhibitors, primary screen, PAO1 strain, BacTiter-Glo luminescence, LB-PBS (AID 1144). The note with it: 12 h, higher = more signal.
A short description of assay [14]: CREB reporter modulators without forskolin, primary screen, cell-based, PC12, CRE-LacZ reporter, unstimulated (AID 1145). The note with it: no forskolin, luminescence, 4.5 h, higher = more signal, called active from +8 up or from −8 down.
A short description of assay [15]: CREB reporter modulators under forskolin, primary screen, cell-based, PC12, CRE-LacZ reporter, forskolin-stimulated (AID 1146).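 Further: PC12 cells with 6xCRE LacZ reporter stimulated by forskolin 10 µM; beta-galactosidase reporter signal reflecting CREB driven transcription.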 The conditions noted are these: luminescence, 4.5 h, higher = more signal, called active from +8 up or from −8 down.
The target in assay [16] is Streptavidin (Streptomyces avidinii) (UniProt P22629). Nature of the assay: streptavidin binders on small-molecule microarray, primary screen, artefact control for SMM compound annotation, biophysical, 635/667 nm fluorescence (AID 1147).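 Further: signal reflects streptavidin binding to arrayed compounds as a control protein.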 The note with it: streptavidin binding, higher = more signal.
Sequence of Streptavidin (Streptomyces avidinii) (P22629 whole entry, looked up): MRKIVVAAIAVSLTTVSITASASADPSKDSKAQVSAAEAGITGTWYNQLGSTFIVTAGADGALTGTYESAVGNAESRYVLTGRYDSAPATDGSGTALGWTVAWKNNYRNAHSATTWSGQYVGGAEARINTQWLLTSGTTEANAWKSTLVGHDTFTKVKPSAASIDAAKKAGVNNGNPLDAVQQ
Assay [17] is described as follows: small-molecule binders of probe aInhba, primary screen, biochemical, small-molecule microarray, 635/667 nm fluorescence (AID 1148).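 Further: score merges 667nm spot fluorescence with signal-to-noise for antibody binding to printed compounds.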 The conditions noted are these: higher = more signal.
The target of assay [18] is Torsin-1A (Homo sapiens) (UniProt O14656). Put plainly: torsin A binders from cell lysate, primary screen, small-molecule microarray, wild-type, 635/667 nm (AID 1149). The conditions noted are these: COS7 hTOR1A-WT lysate, 635 nm fluorescence, higher = more signal.
Sequence of Torsin-1A (Homo sapiens) (O14656 whole entry, looked up): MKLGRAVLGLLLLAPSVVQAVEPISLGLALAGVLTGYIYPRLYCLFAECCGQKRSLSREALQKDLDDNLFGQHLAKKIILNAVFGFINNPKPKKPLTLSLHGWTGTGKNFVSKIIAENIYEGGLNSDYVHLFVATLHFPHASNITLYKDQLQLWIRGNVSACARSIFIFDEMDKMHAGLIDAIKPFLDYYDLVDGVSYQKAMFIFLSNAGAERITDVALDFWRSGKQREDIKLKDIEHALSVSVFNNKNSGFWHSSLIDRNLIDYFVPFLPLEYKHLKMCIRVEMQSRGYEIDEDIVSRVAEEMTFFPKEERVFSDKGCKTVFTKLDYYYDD
The target is the same in assay [19]. Put plainly: small-molecule binders of mutant TOR1A in lysate, primary screen, cell lysate, small-molecule microarray, COS7 lysate, 635/667 nm fluorescence (AID 1150).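 Further: score pools 667 nm emission and signal to noise measuring lysate protein binding.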 The note with it: COS7 hTOR1A mutant lysate, 635 nm fluorescence, higher = more signal.
Assay [20] concerns Sonic hedgehog protein (Shh). Put plainly: small-molecule binders of Shh protein, primary screen, biochemical, small-molecule microarray, 635/667 nm fluorescence (AID 1151).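 Further: Shh protein binding to compounds spotted on small-molecule microarray slides; score combines spot fluorescence intensity with signal-to-noise across triplicate slides.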 The conditions noted are these: small-molecule microarray binding, 635 nm fluorescence; higher = more signal.

Activity calls are given as the source filed them. Unless noted, how the calls were made is not given here.

Sequence of Follistatin (Homo sapiens) (P19883 whole entry, looked up): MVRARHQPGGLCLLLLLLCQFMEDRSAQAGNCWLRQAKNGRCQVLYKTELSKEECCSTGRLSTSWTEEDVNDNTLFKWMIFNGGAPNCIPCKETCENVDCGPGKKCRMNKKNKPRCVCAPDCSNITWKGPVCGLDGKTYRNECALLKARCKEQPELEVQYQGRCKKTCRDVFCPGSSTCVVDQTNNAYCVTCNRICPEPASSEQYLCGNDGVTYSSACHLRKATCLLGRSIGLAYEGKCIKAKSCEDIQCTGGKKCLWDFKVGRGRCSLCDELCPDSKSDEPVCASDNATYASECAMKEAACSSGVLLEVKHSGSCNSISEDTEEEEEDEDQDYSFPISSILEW
Sequence of Focal adhesion kinase 1 (Homo sapiens) (Q05397 whole entry, looked up): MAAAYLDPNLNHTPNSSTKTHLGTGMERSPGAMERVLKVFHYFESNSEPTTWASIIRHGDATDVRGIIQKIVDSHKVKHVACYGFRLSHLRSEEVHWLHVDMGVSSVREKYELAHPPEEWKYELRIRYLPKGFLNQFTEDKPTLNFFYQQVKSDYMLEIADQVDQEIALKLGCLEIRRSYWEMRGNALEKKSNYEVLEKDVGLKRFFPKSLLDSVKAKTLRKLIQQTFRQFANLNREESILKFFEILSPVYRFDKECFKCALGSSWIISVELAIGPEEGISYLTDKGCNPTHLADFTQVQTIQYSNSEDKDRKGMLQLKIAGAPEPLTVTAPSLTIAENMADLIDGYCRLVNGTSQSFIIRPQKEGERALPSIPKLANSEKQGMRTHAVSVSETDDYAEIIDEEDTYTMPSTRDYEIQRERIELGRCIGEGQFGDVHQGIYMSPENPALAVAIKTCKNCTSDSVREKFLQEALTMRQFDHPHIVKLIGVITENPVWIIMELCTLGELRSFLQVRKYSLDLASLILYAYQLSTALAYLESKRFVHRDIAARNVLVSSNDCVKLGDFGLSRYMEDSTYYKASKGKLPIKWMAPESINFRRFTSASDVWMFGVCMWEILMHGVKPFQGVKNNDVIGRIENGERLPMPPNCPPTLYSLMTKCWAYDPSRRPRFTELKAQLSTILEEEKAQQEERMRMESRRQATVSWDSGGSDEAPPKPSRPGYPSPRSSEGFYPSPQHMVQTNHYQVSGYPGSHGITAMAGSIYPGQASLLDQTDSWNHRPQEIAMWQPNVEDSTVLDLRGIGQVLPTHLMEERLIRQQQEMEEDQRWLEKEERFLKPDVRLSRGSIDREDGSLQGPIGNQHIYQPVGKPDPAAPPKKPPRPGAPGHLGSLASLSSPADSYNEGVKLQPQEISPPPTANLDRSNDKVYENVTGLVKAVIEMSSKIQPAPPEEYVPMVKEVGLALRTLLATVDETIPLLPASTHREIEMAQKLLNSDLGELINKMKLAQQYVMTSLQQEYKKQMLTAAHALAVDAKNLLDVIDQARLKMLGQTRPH

Turning to `CN(C)C(=O)[C@@]1(CCS(=O)(=O)c2ccccc2)N=C(c2ccc(OCCCO)cc2)O[C@H]1c1ccccc1CN=[N+]=[N-]`, the composite z-score was determined as 1.78 in [1]; 1.25 in assay [2]; 0.642 in [3]; 1.06 in assay [4]; 0.871 in assay [5]; 0.513 in assay [6]. Besides, the composite z-score in assay [8] was 0.49; in [9], 0.915; in [11], 0.909; in assay [16], 1.13; in [17], 0.148; in assay [18] it was 1.07. In addition, the composite z-score was determined as 0.351 in [19] and 0.159 in assay [20]. Further, the z-score in assay [7] was -0.0571; in [10] it was 0.628 (inactive); in [12], -3.95 (inactive); in assay [13], -0.873 (inactive); in assay [14], -0.151 (inactive); in assay [15], -0.607 (inactive).

`COc1ccc([Si](C)(C)[C@@H]2[C@@H](CCO)O[C@]3(C(=O)N(Cc4ccccc4)c4ccc(N5CCCCC5=O)cc43)[C@H]2C)cc1`: the composite z-score in assay [1] was determined as 1.47; in [2], 1.17; in [3], 1.61; in assay [4] it was 0.734; in assay [5], 1.13; in assay [6], 0.634. Further, the composite z-score in assay [8] is 0.788; in assay [9] it was 0.184; in [11] it was 0.271; in assay [16], 0.583; in assay [17], 0.0446; in assay [18], -0.121. Further, the composite z-score is 0.198 in [19] and 1.44 in [20]. Besides, the z-score in assay [7] is -0.167; in assay [10], 0.0481 (inactive); in assay [12], -8.08 (active); in [13], -0.119 (inactive); in assay [14], 8.84 (active); in [15] it was -0.94 (inactive).

On to `COC(=O)[C@@]1(Cc2ccc(F)cc2)[C@@H]2[C@@H](CC(=O)[C@H]2CC(=O)C(=O)N2CCCC2)CN1C(=O)c1ccccc1`, for which the composite z-score in assay [1] is 0.266; in assay [2], 1.24; in [3] it was 1.51; in assay [4] it was 0.931; in assay [5], 0.95; in assay [6] it was 0.455. In addition, the composite z-score was -1.01 in assay [8]; 0.772 in [9]; 0.603 in [11]; 1.48 in assay [16]; 1.4 in [17]; 0.0262 in assay [18]. The results for the composite z-score in [19] and in [20] were 0.666 and -0.695, respectively. Also, the z-score in assay [7] was 0.694; in [10], 2.19 (inactive); in [12], -2.93 (inactive); in [13], 0.925 (inactive); in assay [14], 0.766 (inactive); in assay [15] it was 0.526 (inactive).

In the case of `COc1ccc([Si](C)(C)[C@H]2[C@H](CCO)O[C@@]3(C(=O)N(Cc4cccc(N5CCOC5=O)c4)c4ccccc43)[C@@H]2C)cc1`, the composite z-score was 0.56 in assay [1]; 1.13 in [2]; 0.413 in assay [3]; 0.708 in assay [4]; 0.433 in [5]; 0.203 in assay [6]. The composite z-score was 0.729 in [8]; 0.63 in assay [9]; 0.217 in [11]; 0.71 in [16]; -0.0736 in assay [17]; -0.0637 in [18]. The composite z-score in assay [19] was -0.217; in assay [20], 1.47. Also, the z-score was 0.00631 in assay [7]; -0.0833 (inactive) in assay [10]; -5.72 (inactive) in assay [12]; -0.112 (inactive) in assay [13]; 0.907 (inactive) in assay [14]; -0.827 (inactive) in assay [15].

For the molecule `Cc1cc(C)c(C(O)C2C=CC3C(=O)N(c4ccccc4)C(=O)C3N2Nc2ccc([N+](=O)[O-])cc2)c(C)c1` (stereo not given), the composite z-score in assay [1] worked out at 0.945; in assay [2], 1.22; in [3] it was 0.434; in assay [4], 1.02; in assay [5], 1.08; in assay [6], 0.504. Further, the composite z-score is 0.648 in [8]; 0.71 in [9]; 0.243 in [11]; 1.72 in assay [16]; 0.548 in assay [17]; 0.567 in assay [18]. For the same molecule, the figures for the composite z-score in assay [19] and in assay [20] were 1.2 and 0.697, respectively. Moreover, the z-score was -0.712 in assay [7]; 1.12 (inactive) in assay [10]; -1.1 (inactive) in assay [12]; -2.08 (inactive) in assay [13]; -0.0696 (inactive) in assay [14]; 0.691 (inactive) in assay [15].

Consider `CN1C(=O)C2C=CC(C(O)c3cccc4ccccc34)N(NC(=O)OC(C)(C)C)C2C1=O` (stereo not given), for which the composite z-score is 1.45 in [1]; 1.02 in assay [2]; 1.83 in [3]; 0.691 in [4]; 0.435 in assay [5]; -0.331 in assay [6]. The composite z-score in assay [8] was -0.516; in assay [9] it was 1.16; in [11] it was 0.611; in [16], 1.51; in assay [17] it was 0.723; in [18], 0.104. Further, the composite z-score in [19] is 1.41; in [20] it was -0.271. Besides, the z-score was 0.274 in [7]; 0.216 (inactive) in assay [10]; 0.227 (inactive) in assay [12]; 0.489 (inactive) in assay [13]; 1 (inactive) in assay [14]; 0.6 (inactive) in [15].

As for `CC(=O)NCCCC[C@@H]1NC(=O)[C@@H]2C[C@H](C(=O)NCCCC[N+](C)(C)C)[C@H](c3cccc(OCCO)c3)N2C1=O`, the composite z-score in assay [1] was 1.5; in [2] it was -0.411; in [3], 0.164; in assay [4] it was -1.39; in assay [5] it was 1.4; in assay [6] it was 1.57. The composite z-score in assay [8] is 0.512; in assay [9], 0.994; in assay [11], 0.198; in [16] it was -0.407; in [17] it was -0.0471; in assay [18] it was 2.44. Moreover, the composite z-score turned out to be 1.83 in [19] and 1.89 in [20]. The z-score in assay [7] was -0.251; in assay [10], 0.0595 (inactive); in assay [12], -0.283 (inactive); in assay [13] it was -0.192 (inactive); in assay [14], -0.532 (inactive); in [15], -0.441 (inactive).

With `NC(=O)NCC#Cc1ccc2c(c1)[C@]1(C(=O)N2)[C@H](c2ccc(OCCO)cc2)N2[C@H](c3ccccc3)[C@H](c3ccccc3)OC(=O)[C@H]2[C@@H]1C(=O)N1CCCCCCC1`, the composite z-score was found to be 0.418 in [1]; 1.18 in assay [2]; 1.08 in assay [3]; 0.41 in assay [4]; 1.39 in [5]; 1.15 in assay [6]. For the same molecule, the composite z-score in assay [8] is 1.64; in [9], 1.44; in assay [11] it was 1.4; in assay [16] it was 3.11; in assay [17] it was 1.93; in assay [18], 0.533. The composite z-score in [19] is 1.02; in assay [20], 1.35. The z-score in assay [7] was -1; in [10], -0.254 (inactive); in [12] it was 0.132 (inactive); in [13] it was 0.848 (inactive); in [14], -0.0515 (inactive); in assay [15], 0.449 (inactive).

Regarding `CC(C)(C)OC(=O)CC[C@@]1(C(=O)N2CCCCC2)N=C(c2ccc(OCCCO)cc2)O[C@@H]1c1ccccc1CN=[N+]=[N-]`, the composite z-score in assay [1] amounted to 3.24; in assay [2], 1.21; in assay [3], 1.26; in [4], 1.03; in assay [5], 1.04; in assay [6] it was 0.0627. Also, the composite z-score in assay [8] was determined as 0.0215; in [9], 1.35; in assay [11] it was 0.34; in assay [16] it was 1.07; in assay [17] it was 0.248; in assay [18], 1.1. Besides, the composite z-score in assay [19] was 1.22; in [20], -0.226. The z-score in [7] is 1.58; in assay [10] it was -0.931 (inactive); in [12], -1.95 (inactive); in [13], 0.37 (inactive); in assay [14], 0.414 (inactive); in [15], -0.284 (inactive).
